# Data: ChEMBL document CHEMBL1961873, “Compounds: GSK PKIS; Assays: Nanosyn kinase panel” (2012)
# Target: Dual specificity protein kinase CLK3 (Homo sapiens) (UniProt P49761);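 also: each value is the mean inhibition of CLK3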
# Settings: at 1 µM
# Sequence of Dual specificity protein kinase CLK3 (Homo sapiens) (P49761 whole entry, looked up): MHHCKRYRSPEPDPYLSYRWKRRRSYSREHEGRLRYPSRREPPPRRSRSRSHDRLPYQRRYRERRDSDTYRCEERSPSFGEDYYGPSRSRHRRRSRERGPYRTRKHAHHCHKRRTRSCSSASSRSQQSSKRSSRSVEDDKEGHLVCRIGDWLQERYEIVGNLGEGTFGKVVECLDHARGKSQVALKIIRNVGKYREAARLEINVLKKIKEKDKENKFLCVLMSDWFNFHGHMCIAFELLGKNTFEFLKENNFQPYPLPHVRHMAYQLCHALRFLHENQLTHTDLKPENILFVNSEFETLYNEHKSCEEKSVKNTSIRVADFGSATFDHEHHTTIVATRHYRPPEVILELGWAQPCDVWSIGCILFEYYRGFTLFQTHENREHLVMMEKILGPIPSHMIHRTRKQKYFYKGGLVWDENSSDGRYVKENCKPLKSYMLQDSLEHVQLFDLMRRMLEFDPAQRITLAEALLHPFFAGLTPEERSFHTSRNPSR
row,Structure (SMILES),inhibition
1,NS(=O)(=O)c1ccc(-c2ccc3c(NC(=O)C4CC4)n[nH]c3c2)cc1,2.75%
2,CCn1c(-c2nonc2N)nc2c(C#CC(C)(C)O)ncc(OCC3CCNCC3)c21,-1.7%
3,CCn1c(-c2nonc2N)nc2c(C#CCN)ncc(OCCCN)c21,-1.34%
4,Nc1nonc1-c1nc2cnccc2n1C1CCCCC1,2.98%
5,COc1cccc(COc2cc(-n3cnc4ccccc43)sc2C(N)=O)c1,-0.91%
6,NS(=O)(=O)c1ccc(N/C=C2\C(=O)Nc3ccc4ncsc4c32)cc1,9.47%
7,Fc1ccc(-c2ncn(C3CCNCC3)c2-c2ccnc(Oc3ccccc3)n2)cc1,-4.71%
8,CCn1c(-c2nonc2N)nc2c(C#CC(C)(C)O)nc(O[C@@H](CN)c3ccccc3)cc21,1.71%
9,COc1cc2c(cc1Nc1nc(Nc3ccsc3C(N)=O)c3cc[nH]c3n1)N(C(=O)CN(C)C)CCC2,2.92%
10,Cc1cc(-c2ccco2)cc(C)c1/C=C/c1cncc(-c2nn[nH]n2)c1,0.08%
11,CCn1c(-c2nonc2N)nc2c(C#CC(C)(C)O)ncc(OC[C@@H]3CCCN3)c21,-0.53%
12,COc1cc(C=NNc2ncnc3c2cnn3Cc2ccccc2)ccc1O,9.8%
13,NC(=O)c1sc(-n2cnc3cc(C(F)(F)F)ccc32)cc1OCc1ccccc1Br,-0.53%
14,COc1cccc(-n2ncc3c(N/N=C/c4ccncc4)ncnc32)c1,19.3%

# Target: Dual specificity tyrosine-phosphorylation-regulated kinase 1A (Homo sapiens) (UniProt Q13627)
# Settings: at 0.1 µM
row,Structure (SMILES),inhibition
1,NS(=O)(=O)c1ccc(-c2ccc3c(NC(=O)C4CC4)n[nH]c3c2)cc1,2.37%
2,CCn1c(-c2nonc2N)nc2c(C#CC(C)(C)O)ncc(OCC3CCNCC3)c21,-3.13%
3,CCn1c(-c2nonc2N)nc2c(C#CCN)ncc(OCCCN)c21,1.67%
4,Nc1nonc1-c1nc2cnccc2n1C1CCCCC1,34.3%
5,COc1cccc(COc2cc(-n3cnc4ccccc43)sc2C(N)=O)c1,0.34%
6,NS(=O)(=O)c1ccc(N/C=C2\C(=O)Nc3ccc4ncsc4c32)cc1,21.7%
7,Fc1ccc(-c2ncn(C3CCNCC3)c2-c2ccnc(Oc3ccccc3)n2)cc1,-2.73%
8,CCn1c(-c2nonc2N)nc2c(C#CC(C)(C)O)nc(O[C@@H](CN)c3ccccc3)cc21,1.79%
9,COc1cc2c(cc1Nc1nc(Nc3ccsc3C(N)=O)c3cc[nH]c3n1)N(C(=O)CN(C)C)CCC2,-1.83%
10,Cc1cc(-c2ccco2)cc(C)c1/C=C/c1cncc(-c2nn[nH]n2)c1,-0.27%
11,CCn1c(-c2nonc2N)nc2c(C#CC(C)(C)O)ncc(OC[C@@H]3CCCN3)c21,-0.49%
12,COc1cc(C=NNc2ncnc3c2cnn3Cc2ccccc2)ccc1O,3.11%
13,NC(=O)c1sc(-n2cnc3cc(C(F)(F)F)ccc32)cc1OCc1ccccc1Br,-0.2%
14,COc1cccc(-n2ncc3c(N/N=C/c4ccncc4)ncnc32)c1,28.7%

# Target: Dual specificity tyrosine-phosphorylation-regulated kinase 1A (Homo sapiens) (UniProt Q13627)
# Settings: at 1 µM
row,Structure (SMILES),inhibition
1,NS(=O)(=O)c1ccc(-c2ccc3c(NC(=O)C4CC4)n[nH]c3c2)cc1,5.69%
2,CCn1c(-c2nonc2N)nc2c(C#CC(C)(C)O)ncc(OCC3CCNCC3)c21,1.2%
3,CCn1c(-c2nonc2N)nc2c(C#CCN)ncc(OCCCN)c21,4.43%
4,Nc1nonc1-c1nc2cnccc2n1C1CCCCC1,78%
5,COc1cccc(COc2cc(-n3cnc4ccccc43)sc2C(N)=O)c1,-0.09%
6,NS(=O)(=O)c1ccc(N/C=C2\C(=O)Nc3ccc4ncsc4c32)cc1,74.4%
7,Fc1ccc(-c2ncn(C3CCNCC3)c2-c2ccnc(Oc3ccccc3)n2)cc1,-2.33%
8,CCn1c(-c2nonc2N)nc2c(C#CC(C)(C)O)nc(O[C@@H](CN)c3ccccc3)cc21,7.95%
9,COc1cc2c(cc1Nc1nc(Nc3ccsc3C(N)=O)c3cc[nH]c3n1)N(C(=O)CN(C)C)CCC2,0.58%
10,Cc1cc(-c2ccco2)cc(C)c1/C=C/c1cncc(-c2nn[nH]n2)c1,2.81%
11,CCn1c(-c2nonc2N)nc2c(C#CC(C)(C)O)ncc(OC[C@@H]3CCCN3)c21,-0.73%
12,COc1cc(C=NNc2ncnc3c2cnn3Cc2ccccc2)ccc1O,9.48%
13,NC(=O)c1sc(-n2cnc3cc(C(F)(F)F)ccc32)cc1OCc1ccccc1Br,1.95%
14,COc1cccc(-n2ncc3c(N/N=C/c4ccncc4)ncnc32)c1,72.3%

# Target: Dual specificity tyrosine-phosphorylation-regulated kinase 1B (Homo sapiens) (UniProt Q9Y463);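 also: values are mean percent inhibition of DYRK1B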
# Sequence (Q9Y463 whole entry, looked up): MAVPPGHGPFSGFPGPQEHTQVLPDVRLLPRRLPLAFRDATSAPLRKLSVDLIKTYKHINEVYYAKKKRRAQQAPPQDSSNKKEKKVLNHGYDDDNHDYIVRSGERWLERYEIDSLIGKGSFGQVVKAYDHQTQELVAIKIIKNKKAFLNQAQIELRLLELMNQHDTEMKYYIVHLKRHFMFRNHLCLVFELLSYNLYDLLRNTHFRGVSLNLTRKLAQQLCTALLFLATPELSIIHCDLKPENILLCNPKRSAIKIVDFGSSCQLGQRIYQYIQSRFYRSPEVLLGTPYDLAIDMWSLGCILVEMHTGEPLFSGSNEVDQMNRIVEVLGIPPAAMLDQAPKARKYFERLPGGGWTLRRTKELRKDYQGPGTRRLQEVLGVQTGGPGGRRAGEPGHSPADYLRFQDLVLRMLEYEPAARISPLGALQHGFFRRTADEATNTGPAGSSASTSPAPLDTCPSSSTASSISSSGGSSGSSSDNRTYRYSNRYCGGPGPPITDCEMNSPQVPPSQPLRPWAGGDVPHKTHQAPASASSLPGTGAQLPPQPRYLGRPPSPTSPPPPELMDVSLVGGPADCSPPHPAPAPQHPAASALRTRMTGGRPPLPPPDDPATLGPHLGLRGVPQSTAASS
# Settings: at 0.1 µM
row,Structure (SMILES),inhibition
1,NS(=O)(=O)c1ccc(-c2ccc3c(NC(=O)C4CC4)n[nH]c3c2)cc1,0.86%
2,CCn1c(-c2nonc2N)nc2c(C#CC(C)(C)O)ncc(OCC3CCNCC3)c21,-4.04%
3,CCn1c(-c2nonc2N)nc2c(C#CCN)ncc(OCCCN)c21,5.17%
4,Nc1nonc1-c1nc2cnccc2n1C1CCCCC1,23.4%
5,COc1cccc(COc2cc(-n3cnc4ccccc43)sc2C(N)=O)c1,-0.5%
6,NS(=O)(=O)c1ccc(N/C=C2\C(=O)Nc3ccc4ncsc4c32)cc1,9.26%
7,Fc1ccc(-c2ncn(C3CCNCC3)c2-c2ccnc(Oc3ccccc3)n2)cc1,-4.97%
8,CCn1c(-c2nonc2N)nc2c(C#CC(C)(C)O)nc(O[C@@H](CN)c3ccccc3)cc21,2.3%
9,COc1cc2c(cc1Nc1nc(Nc3ccsc3C(N)=O)c3cc[nH]c3n1)N(C(=O)CN(C)C)CCC2,-0.31%
10,Cc1cc(-c2ccco2)cc(C)c1/C=C/c1cncc(-c2nn[nH]n2)c1,-0.75%
11,CCn1c(-c2nonc2N)nc2c(C#CC(C)(C)O)ncc(OC[C@@H]3CCCN3)c21,-2.29%
12,COc1cc(C=NNc2ncnc3c2cnn3Cc2ccccc2)ccc1O,3.37%
13,NC(=O)c1sc(-n2cnc3cc(C(F)(F)F)ccc32)cc1OCc1ccccc1Br,-0.04%
14,COc1cccc(-n2ncc3c(N/N=C/c4ccncc4)ncnc32)c1,16.2%
